# Assay outcomes deposited in PubChem by Center for Chemical Genomics, University of Michigan.
# Only some compounds are listed: those with a hit (about 0.86% of all), similar ones and a draw of the others.
# HIV TAR-Tat – HIV-1 TAR-Tat binding disruption; actives 0.6% (n = 100,000); z-score (concentration not given with the values); HIV-1 TAR RNA, Tat peptide displacement FRET; stronger effect = higher value; AID 1259389; active = z-score of 3 or more in at least 2 runs
# CDC25B-CDK2 inh – human CDC25B-CDK2/CyclinA binding inhibition. HTRF CDC25B-CDK2/CyclinA binding, anti-His/anti-Flag; stronger effect = higher value. z-score (concentration not given with the values). actives 0.72% (n = 94,000). AID 1259370; in the data active = z-score above about 3.2
# * marks the source's active call; other numbers are inactive results; / = no result shown; ! = not active in a repeat.
SMILES,HIV TAR-Tat,CDC25B-CDK2 inh
CS(=O)(=O)N1CCCc2cc(C(N)=O)ccc21,-0.38,-1.1
O=C(CCCN1C(=O)c2cccnc2Sc2ccccc21)NC1CC1,-0.01,/
CN(C)CCN(C(=O)CCS(=O)(=O)c1ccccc1)c1nc2c(Cl)cccc2s1,2,/
COc1ccc(C(=O)CSc2ccc(-c3cccs3)nn2)cc1,0.45,/
COc1cc(C(=O)NC(NC(=S)Nc2cccc3ccccc23)C(Cl)(Cl)Cl)cc(OC)c1OC (stereo not drawn),/,5.1*
CC(=O)N1N=C(CSc2nc(C)cc(C)n2)OC1/C(C)=C/c1ccccc1 (stereo not drawn),4.2*,/
O=C1NC(NS(=O)(=O)c2ccccc2)(C(F)(F)F)C(=O)N1c1ccc(F)c(Cl)c1 (stereo not drawn),/,18*
COc1ccc2c3c([nH]c2c1)C(C)(C(=O)O)NCC3 (stereo not drawn),-8.2,5.1
O=C(O)c1ccc2c(c1)C1C=CCC1C(c1ccc(Cl)cc1)N2 (stereo not drawn),19*,-0.83
CC(=O)Oc1cccc(O)c1,1.3,/
COc1cccc(NC(=O)Nc2sc3nc4n(c(=O)c3c2C)CCC(C)CC4)c1 (stereo not drawn),0.79,-3
O=c1cc2cc(O)[nH]c(=O)c2c(O)[nH]1,/,19*
CC1CCCCN1C(=O)CSc1nc(-c2ccco2)nc2cc(=O)[nH]n12 (stereo not drawn),1.2,/
CCc1nnc(SCC(=O)Nc2cc(C)cc(C)c2)c2cc3oc(C)cc3n12,1.7,/
O=C(Nc1nn2c(-c3ccco3)nnc2s1)c1ccco1,22*,-1.1
Cc1ccc2c(c1)-c1c(cnn1CC(=O)Nc1cc(C)on1)CO2,0.17,-2.3
Cc1nc(N)sc1-c1csc(Nc2ccccn2)n1,/,18*
O=S(=O)(c1ccc(F)cc1)N1CCN(c2cccc(C(F)(F)F)c2)CC1,/,-0.29
CCn1c2ccccc2c2cc(CN3CCN(Cc4cccc([N+](=O)[O-])c4)CC3)ccc21,/,2.7
O=C(Nc1cccc(C(=O)Nc2ccc(S(=O)(=O)O)c3cc(S(=O)(=O)O)cc(S(=O)(=O)O)c23)c1)Nc1cccc(C(=O)Nc2ccc(S(=O)(=O)O)c3cc(S(=O)(=O)O)cc(S(=O)(=O)O)c23)c1,/,4.6*
CC1CCN(C(=O)CSc2nc(-c3ccco3)nc3cc(=O)[nH]n23)CC1,9.2*,/
CCSc1nc2c(c(=O)[nH]1)C(c1ccc(O)c(O)c1)CC(=O)N2 (stereo not drawn),22*,14*
Clc1ccccc1-n1ncc2c1ncn1nc(-c3ccccc3)nc21,6.9*,-2.4
CCC(C(=O)NCc1cccs1)n1nc(C)c2sc3ccccc3c2c1=O (stereo not drawn),4*,-2.7
CC1=NN(c2cccc(C(=O)O)c2)C(=O)C1,0.21,-1.1
SMILES,HIV TAR-Tat,CDC25B-CDK2 inh
O=C(COc1ccccc1)Nc1nn2c(-c3ccco3)nnc2s1,32*,0.26
Cc1nc(N2CCC(C(=O)O)CC2)c2c(C)c(C)sc2n1,4.8*,/
CCCCCCCCCCCCCCCC(=O)OC[C@H](O)[C@H]1OC(=O)C(O)=C1O,17*,/
COc1cccc(C2CC(=O)N3CN(c4ccccc4F)CSC3=C2C#N)c1OC (stereo not drawn),-0.9,4.2*
O=c1c(Cl)c(N2CCCC2)cnn1-c1nc2ccccc2s1,-0.07,-1.4
Fc1ccc(C2Nc3cccc4cccc(c34)N2)cc1,13*,-1.3
CCOc1cc(C2Nc3cccc4cccc(c34)N2)ccc1O,8*,-4.4
OCCNCc1cccc(Oc2nnnn2-c2ccccc2)c1,0.8,/
CCCSCCCNC(=O)NC1COc2ccccc2C1 (stereo not drawn),0.25,/
O=C(O)c1ccc2c3c(ccc(C(=O)O)c13)C(=O)NC2=O,0.75,1.3
Cn1cnc2cc(NCc3ccco3)ccc21,0.29,17*
Cc1ccc(Oc2nc3ccccc3n3c(C)nnc23)cc1C,/,0.64
Cc1cc(O)c2c(c1O)C(=O)c1c(O)cc(C)c(O)c1C2=O,0.53,/
Cc1cc(=O)c2c(O)c(O)ccc2o1,/,-2.2
Cn1c(=O)c2c(nc(NCCCO)n2Cc2ccc(F)cc2)n(C)c1=O,/,-0.84
CC1CCCCC1NC(=O)C1(C)Cn2c(cc3occc32)C(=O)N1c1ccc(Cl)cc1 (stereo not drawn),7.6*,/
COC(=O)C1C(=O)Oc2ccc(Br)cc2C1C(C)C(=O)c1ccc(C)cc1 (stereo not drawn),/,-0.74
COc1ccc(Nc2nc(-c3cc4c(ccc5ccccc54)oc3=O)cs2)cc1,/,10*
C=CCOc1ccc(C2CC(=O)Nc3c2c(C)nn3-c2nncc(-c3ccc(C)cc3)n2)cc1 (stereo not drawn),2.9,-2
Brc1ccc(C2Nc3cccc4cccc(c34)N2)cc1,-0.41,-0.51
COc1cccc(C2CC(=O)N3CN(C)CSC3=C2C#N)c1OC (stereo not drawn),-0.83,4.3*
Cc1csc2nc(COC(=O)c3cccs3)cc(=O)n12,-1.9,/
O=C1c2ccccc2-c2onc3c(N4CCN(C(=O)c5ccco5)CC4)cc(NCCO)c1c23,7.4*,0.78
O=C(O)CSc1ccc(F)cc1,0.74,/
Fc1ccccc1-n1ncc2c1ncn1nc(-c3ccccc3)nc21,1.9,-1.7
SMILES,HIV TAR-Tat,CDC25B-CDK2 inh
Cc1cc(C)c2c(n1)nn1c(C)c(CCC(=O)N3CCc4ccccc43)c(C)nc21,1.7,-0.2
OCCNc1ncnc2c1c(-c1ccccc1)cn2-c1ccc(Cl)cc1,/,-2.9
Cn1c(=O)n(CC(=O)N2CCCC2)c(=O)c2cc(S(=O)(=O)Nc3ccc(F)cc3F)ccc21,0.62,/
O=C(O)c1cc(O)c(O)c(O)c1,6.8*,/
CN1CCc2nc3sc(C(=O)Nc4cccc(Cl)c4)c(N)c3cc2C1,-1.6,-2
CC1=C(C(=O)Nc2ccc(C(=O)NC(C)Cc3ccco3)cc2)SCCO1 (stereo not drawn),0.63,/
Cc1cc(Cl)ccc1OCc1nc(-c2ccc3c(c2)nc(C)c(=O)n3C)no1,-1.2,/
O=C(Nc1nnc2n1CCCS2)C1CC(=O)N(c2ccc(Cl)cc2)C1 (stereo not drawn),0.39,/
CC(C)NCC(O)COc1ccc(COCCOC(C)C)cc1 (stereo not drawn),-0.4,5.2*
CC(C)CC(=O)Nc1ccc2nc(NS(C)(=O)=O)sc2c1,-8.8,/
O=C1NC(c2cccc(O)c2)C(C(=O)c2cccnc2)C(O)(C(F)(F)F)N1 (stereo not drawn),/,0.68
CCCCN(CC)CCNC(=O)c1nn(C)c2c1CS(=O)(=O)c1ccccc1-2,0.79,0.55
O=C(CSc1ncnc2c1sc1cccc(F)c12)N1CCCCC1,-0.7,/
Cc1cc(NC(=O)c2cc3c(=O)n4cccc(C)c4nc3n2C)ccc1Br,-2.2,/
CC1(C)Cc2c(sc3nc(SCc4ccccc4F)nc(N)c23)CO1,0.72,-3.1
CCCCc1c(C)nc2nc(NCc3cccs3)[nH]n2c1=O,-0.52,-2.3
Cc1ccc(N2N=C(C(=O)OC(C)(C)C)S(=O)(=O)c3cc(F)ccc32)cc1,2.1,-0.4
CNCCCCc1cnc(C)c2[nH]c3ccccc3c12,5*,/
O=C(C1CCN(c2ncnc3c2nc2n3CCCCC2)CC1)N1CCOCC1,0.75,/
Cn1c(=O)c2c(SCC(=O)Nc3ccc4c(c3)OCO4)nc(-c3ccco3)nc2n(C)c1=O,/,-1.2
COc1ccc(C2CC(=O)N3CN(c4ccc(Br)cc4)CSC3=C2C#N)cc1OC (stereo not drawn),-0.65,5.6*
Cc1ccccc1Nc1nc(NCc2ccco2)c2ccccc2n1,-0.17,6*
Cc1nn(CC(=O)NC2CCCc3ccccc32)c(=O)c2c1sc1ccccc12 (stereo not drawn),-1.2,-2.2
